Screens as filed in PubChem.
Only some compounds are listed: those with a hit (about 8.7% of all), similar ones and a draw of the others.
TNAP act DEA = activators of human TNAP at intermediate phosphate acceptor | activation factor at 20 µM | 64,000 tested, under 10 active | P05186 | purified TNAP, CDP-star luminescence, 100 mM DEA, 30 min; stronger effect = higher value; scale: 0 levamisole-inhibited, 1 vehicle-only enzyme;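 active = activation factor of at least 2 at 20 µM, relative to controls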
Target sequence (P05186 whole entry, looked up): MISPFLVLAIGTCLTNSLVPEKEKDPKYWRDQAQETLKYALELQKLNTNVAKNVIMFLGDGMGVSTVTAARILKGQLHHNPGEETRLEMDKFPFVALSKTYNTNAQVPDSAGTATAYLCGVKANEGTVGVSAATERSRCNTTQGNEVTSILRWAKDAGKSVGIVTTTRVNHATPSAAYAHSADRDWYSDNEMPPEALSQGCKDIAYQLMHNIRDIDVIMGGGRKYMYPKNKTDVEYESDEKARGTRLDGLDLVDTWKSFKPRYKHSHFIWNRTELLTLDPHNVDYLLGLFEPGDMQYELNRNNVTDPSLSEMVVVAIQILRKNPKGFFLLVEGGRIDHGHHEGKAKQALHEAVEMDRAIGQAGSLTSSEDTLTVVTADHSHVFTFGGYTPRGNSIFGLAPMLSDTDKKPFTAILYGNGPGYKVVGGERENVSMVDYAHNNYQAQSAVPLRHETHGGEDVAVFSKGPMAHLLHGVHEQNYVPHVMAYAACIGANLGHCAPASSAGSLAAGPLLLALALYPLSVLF
PostGolgi yeast = growth inhibition of a yeast mutant, post-Golgi transport screen; post-Golgi transport phenotypic cell assay; inhibition, % at 10 µM; 98,000 tested, 0.9% active; AID 739;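 also: yeast cells grown in 1536-well plates; yeast grown about 18 h at 30C before absorbance read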
PostGolgi ctrl = inhibits growth of the yeast control strain; efflux-deficient yeast background strain, growth absorbance A615, 16 h; inhibition, % at 10 µM; 98,000 tested, 5% active; AID 738
Smad3 inh = inhibitors of human Smad3 transcription factor binding | inhibition, % at 25 µM | AID 630 | 88,000 tested, 0.29% active | P84022 | TR-FRET Smad3/Dy647-FoxH1 peptide binding, europium anti-His;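 active = compounds that reduce the energy-transfer binding signal between the protein and its labelled peptide by more than half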;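 also: 0% = Smad3 plus labelled peptide maximal FRET and 100% = peptide-only background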
Cav32 inh = blocks human Cav3.2 T-type calcium channel | 100,000 tested, 4% active | Cav3.2-expressing cells, Fluo-4 calcium fluorescence FDSS; stronger effect = lower value | B-score at 10 µM | AID 449739 | O95180;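 active = single-dose well whose peak fluorescence ratio is a statistical outlier from its plate by either plate-standardised score or position-corrected B-score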
DAT uptake mod = changed human dopamine transporter uptake under cocaine IC80; Q01959; LLC-PK1 hDAT cells, [14C]-dopamine uptake with cocaine IC80; actives deviate in either direction; B-score at 10 µM; 110,000 tested, 1.3% active; AID 449768;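 active = Z score or B-score, a plate-position-corrected score, falls beyond the plate's 99.7% confidence bounds, in either direction; inactive = both scores lie inside the 99.7% bounds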;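 also: scored against the spread of the other compound wells on the same plate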
Numbers without * were called inactive; / = no result given. Rule as the data show it, unless noted: active = inhibition above about 30%; inactive = the rest.

SMILES	TNAP act DEA	PostGolgi yeast	PostGolgi ctrl	Smad3 inh	Cav32 inh	DAT uptake mod
CC(C)NC(=O)Cc1ccc(Br)cc1	/	-1	21	13	-0.0058	-1.5
N#Cc1ccc(C(c2nnnn2Cc2ccccc2)N2CCCC2)cc1 (stereo not given)	/	13	4	-1	-2.9	-9.3*
Cc1ccc2[nH]c3c(=O)n(Cc4ccncc4)cnc3c2c1	/	-14	-5	1	-0.13	-2.1
COc1ccc2c(CC(=O)N(C)CC3COc4ccccc4O3)coc2c1 (stereo not given)	1	-2	22	5	-3.5	0.028
CN(C)S(=O)(=O)Oc1cccc(C(=O)Nc2ccc(Cl)cc2)c1	/	26	6	/	-2.7	-0.6
O=C(CN(C(=O)CCC(=O)Nc1nccs1)c1ccc(F)c(Cl)c1)NCc1ccco1	0.9	2	2	5	/	-0.11
O=C(NC1CCCCC1)N(Cc1ccccc1)Cc1ccco1	0.7	-10	21	1	-9.1*	-0.28
Cc1nc2c(C#N)c(C)[nH]n2c(=O)c1Cc1ccccc1	/	10	37*	-12	/	-0.66
c1ccc(-c2nnc3sc(Cc4cccs4)nn23)cc1	0.9	3	30*	9	0.64	0.17
CC1CCN(c2ccccc2NC(=O)c2ccc(F)cc2)CC1	/	4	22	11	-3.5	-0.73
Cc1nc(SCC(N)=O)[nH]c(=O)c1CCC(C)C	/	-2	-3	-5	0.76	0.099
CCOc1ccc(-c2nc3n(c(=O)c2C#N)CCCS3)cc1	0.9	10	-6	0	-0.06	-0.19
CC(C)NC(=O)CSc1nncn1-c1ccccc1	1	4	33*	-1	0.63	0.82
CSc1ncc(Cl)c(C(=O)C(C#N)c2nc3c(C)cc(C)cc3c(=O)[nH]2)n1 (stereo not given)	0.9	-2	22	6	-7*	-1
N#Cc1c(NC(=O)CSc2ncccn2)oc(-c2ccccc2)c1-c1ccccc1	/	/	/	5	/	-0.084
Cc1ccccc1Nc1c(N)c(=O)oc2ccccc12	/	2	19	/	-1.3	-7.7*
Cc1cc(C(=O)Nc2ccccc2C(F)(F)F)no1	0.9	9	2	2	2.1	-2
O=C(N/N=C/c1cc2ccccc2nc1Cl)/C(=C/c1cccs1)NC(=O)c1ccccc1	/	9	4	/	-5.9*	0.35
Cc1ccc(C)c(NC(=O)CN2C(=O)CNC2=O)c1	/	6	-1	/	0.45	-0.54
CCCC(c1nnnn1C1CCCCC1)N1CCN(c2ncccn2)CC1 (stereo not given)	0.9	1	37*	-8	0.0019	/
CCC(OC(=O)c1nsc(Cl)c1Cl)C(=O)NCc1cccs1 (stereo not given)	/	/	/	6	-0.47	-1.5
COc1ccnc(Oc2ccccc2)c1C(=O)N/C=N/OCc1ccc(F)cc1Cl	/	-11	8	/	-2.9	0.2
COC(=O)c1nc2n(n1)C(c1cccc(Cl)c1)C1=C(CC(C)(C)CC1=O)N2 (stereo not given)	0.9	-1	7	17	-0.21	-0.49
CCCCN(C(=O)NC(=O)Nc1ccccc1OC)S(C)(=O)=O	1	2	10	3	-0.38	-0.73
Cn1c(=O)[nH]c(=O)c2c1nc(CN1CCN(c3cccc(Cl)c3)CC1)n2Cc1ccccc1Cl	1	8	51*	-1	-0.43	0.19
SMILES	TNAP act DEA	PostGolgi yeast	PostGolgi ctrl	Smad3 inh	Cav32 inh	DAT uptake mod
CCOC(=O)c1ccccc1NC(=O)CN(c1cccc(OC)c1)S(C)(=O)=O	0.9	-5	6	11	-2.1	0.49
CCCN1CCN(C(=O)CCCn2c(C)c3cnn(-c4ccccc4)c(=O)c3c2C)CC1	0.9	-3	31*	-4	1.4	0.28
COc1ccc(N(CC(=O)Nc2cccc(C(F)(F)F)c2)S(C)(=O)=O)cc1	/	/	/	-9	-3.3*	0.26
Cc1ccc(-n2c(C)cc(C(=O)OCC(=O)N(CC(C)C)C3CCS(=O)(=O)C3)c2C)cc1 (stereo not given)	0.9	0	-7	-4	-8.2*	0.89
CCOC(=O)C1CCCCN1Cc1ccc(F)c(Br)c1 (stereo not given)	0.9	26	0	/	-1.4	-0.15
CN1CCN(C2=C(Cl)C(=O)N(c3ccc(Cl)cc3)C2=O)CC1	0.9	1	31*	-11	-0.32	-0.039
Cc1nc2sc(C(c3cccc(F)c3)N3CCCCC3)c(O)n2n1 (stereo not given)	0.9	-2	7	9	0.15	0.59
CCC(CO)n1c(SCc2cc(=O)oc3cc(C)ccc23)nc2ccccc2c1=O (stereo not given)	/	41*	47*	11	-3.5	2
CCn1c(=O)c(C(=O)CN2CCCc3ccccc32)c(N)n(Cc2ccccc2)c1=O	0.9	1	6	7	-6.1*	-1
CCN(CC)C(=O)C1CCN(S(=O)(=O)c2ccc3oc4ccccc4c3c2)CC1	1	-3	10	-4	/	2.3*
CCCOCCOC(=O)c1[nH]c2c(c1C)C(=O)CC(c1cc(OC)ccc1OC)C2 (stereo not given)	1	3	12	4	-5.3*	1.7
Cc1n[nH]c(C)c1CCCOc1ccccc1	/	0	4	13	-0.59	0.3
Cc1cccc(N2CCN(C(=O)c3c(C)nn(Cc4ccccc4Cl)c3C)CC2)c1C	/	-3	38*	12	-5.5*	-0.22
NC(=O)N1c2ccccc2C=Cc2ccccc21	0.9	/	/	4	1.4	-0.22
O=C(CSCC(=O)Nc1nccs1)Nc1ccccc1	1	0	7	-5	0.25	0.57
CCC1CCCCN1S(=O)(=O)c1ccc2c(c1)CCN2C(=O)C1CCC1 (stereo not given)	0.9	1	68*	-4	-1.4	-0.55
Fc1ccc(-c2cc3nc4c(c(N5CCOCC5)n3n2)CCCC4)cc1	0.9	19	57*	0	-4.2	0.67
CSc1nc2ccccc2n1Cc1c(Cl)cccc1Cl	/	5	34*	-27	-3.7	1.6
CCCCn1c(SCC(=O)N2CCN(c3ccccc3)CC2)nc2ccsc2c1=O	0.9	3	43*	-4	-2.7	-0.22
CC1=Nn2c(nnc2-c2n[nH]c3c2CCC3)SC1	0.9	7	-3	5	0.79	-8*
COc1ccc(S(=O)(=O)Nc2cc(C(C)C)c(O)cc2C)cc1	0.9	-8	3	3	-4.8*	0.93
CCN(CC)C(=O)N1CCN(S(=O)(=O)c2ccc(C)cc2)CC1	/	-5	9	-4	0.062	0.19
O=C(CN1CCC(C(O)(c2ccccc2)c2ccccc2)CC1)Nc1cc(Cl)ccc1Cl	/	8	37*	/	-0.12	-0.41
Cc1nn(-c2nc3ccccc3n2Cc2ccccc2)c2c1C(=O)CC(C)(C)C2	1	-11	26	-4	-5*	0.21
CCn1c(SC(C)C(=O)O)nc2sc3c(c2c1=O)CCC3 (stereo not given)	0.9	1	13	13	1.3	1.2
O=C(Nc1ncn[nH]1)c1ccc([N+](=O)[O-])cc1[N+](=O)[O-]	/	8	4	/	0.72	-0.44
O=C(CN1CCN(Cc2ccccc2)CC1)Nc1cccc(C(F)(F)F)c1	/	3	3	/	-6.6*	-0.56
CC(=NC1CCCCC1)c1ccccc1O	/	/	/	16	/	/
